Laboratory results taken from PubChem BioAssay AID493073 (Broad Institute, 2011).
About 810 (68%) of roughly 1,200 compounds were called active. So high a share suggests a set chosen from earlier hits. The list is a sample of the results. Entries with a potency or affinity are not part of this list. Values without a mark were called inactive. How the calls were made is not given here.

Assay: TRPM1 promoter luciferase signal decrease, dose response, MITF inhibitor project, cell-based, SK-MEL-5, cherry-picked, set 3 (AID 493073)
Details: SK-MEL-5 TRPM1 promoter luciferase, 24 h; series mostly up to 35 µM; activity change, negative = inhibition: at the top concentration

Compared with `Cc1ccc(NC(=O)Cc2noc3ccccc23)cc1`, `Cc1ccc(NC(=O)c2ccccc2)cc1` is lower in “activity change, negative = inhibition” value: 101% for the first, 80.8% for the second.

Compared with `C=CCNC(=O)c1ccc2nc(Cc3ccc(OC)cc3)oc2c1`, `COc1ccc(C(=O)CCNc2ccc(F)cc2)cc1` is higher in “activity change, negative = inhibition” value: 19.8% for the first, 85.6% for the second.

Going from `Cc1c(C(=O)Nc2ccc(S(=O)(=O)N(C)C3CCN(C)CC3)cc2)oc2c(Cl)cccc12` to `COc1c(C)cccc1C(=O)Nc1ccc(N2CCN(S(C)(=O)=O)CC2)cc1`, the “activity change, negative = inhibition” value rises from -97.5% to -65.2%.

First: c1ccc(CSc2nnc(-c3ccco3)n2Cc2ccco2)cc1
Second: O=C(Nc1nnc(Cc2ccccc2)s1)c1ccccc1
The “activity change, negative = inhibition” value of the first is higher: 75.4% for the first, 68.1% for the second.

Compared with `Cc1cccc(NC(=O)Cc2ccc(Br)cc2)n1`, `Cc1ccc(CC(=O)Nc2ccc(Cl)cn2)cc1` is lower in “activity change, negative = inhibition” value: 117% for the first, 56.5% for the second.

Compared with `O=C(NC1CC1)C1CCN(S(=O)(=O)c2ccc(Cl)c([N+](=O)[O-])c2)CC1`, `O=C(/C=C/c1ccccc1Cl)NC1CCCCC1` is higher in “activity change, negative = inhibition” value: -67.9% for the first, -21.5% for the second.

Going from `CN(c1ccc(O)cc1)c1nc(O)c(C2=c3ccccc3=NC2=O)s1` to `Cc1cccc(OCC(=O)Nc2cccc(O)c2)c1`, the “activity change, negative = inhibition” value falls from 116% to 60.4%.

Compared with `CCOC(=O)c1cc(-c2ccc(OC)cc2)n[nH]1`, `COc1ccc(-c2csc(N(C)C(=O)c3ccco3)n2)cc1` is lower in “activity change, negative = inhibition” value: 78% for the first, 74% for the second.

Going from `Cc1ccc2oc(Nc3nc(C)c(C)c(C)n3)nc2c1` to `Cc1ccc(Nc2nnc(-c3ccccc3N)o2)cc1C`, the “activity change, negative = inhibition” value rises from 28.3% to 94.4%.

First: Cc1c(OCC(=O)NC2CC(C)(C)NC(C)(C)C2)ccc2c1oc(=O)c1ccccc12
Second: COC(=O)c1c(NC(=O)c2nc3ccccc3s2)sc2c1CC(C)(C)NC2(C)C
The “activity change, negative = inhibition” value of the first is higher: -99.4% for the first, -108% for the second.

Compared with `O=C1c2ccccc2C(=O)N1CCSc1ccccc1`, `CC(=O)COc1ccc2cc(-c3ccccc3)c(=O)oc2c1` is lower in “activity change, negative = inhibition” value: 102% for the first, 59.7% for the second.

First: COc1cc(OC)cc(C(=O)Nc2ccc3c(c2)OCCO3)c1
Second: COc1cccc(NC(=O)c2cc3ccccc3cc2OC)c1
The “activity change, negative = inhibition” value of the first is higher: 98.8% for the first, 51.2% for the second.

First: CN(C)CCNC(=O)/C(=C/c1ccc(-c2ccc(Cl)cc2)o1)NC(=O)c1ccccc1
Second: O=C(Nc1ccccc1F)C(=O)Nc1cccc2ccccc12
The “activity change, negative = inhibition” value of the first is lower: -96.9% for the first, 19.6% for the second.

First: CN(C)/C=N/c1ncc(C(=O)c2ccccc2)s1
Second: CS(=O)(=O)c1ccc2nc(NC(=O)c3ccccc3)sc2c1
The “activity change, negative = inhibition” value of the first is higher: 55.9% for the first, 12.7% for the second.

First: C(=N\Nc1cc(N2CCCCC2)ncn1)/c1ccco1
Second: CC(=C/c1ccco1)/C=N/N1CCN(c2ccccc2)CC1
The “activity change, negative = inhibition” value of the first is higher: -23.1% for the first, -79.5% for the second.

Compared with `CC(=O)c1sc(N/N=C\c2ccc(N(C)C)cc2)nc1C`, `Cc1csc(N/N=C/c2ccc([N+](=O)[O-])cc2)n1` is lower in “activity change, negative = inhibition” value: 82.6% for the first, 61% for the second.

Compared with `N#C/C(=C\c1c[nH]c2ccccc12)C(=O)NC1CC1`, `N#C/C(=C\c1cccs1)C(=O)NCC1CCCO1` (stereo not drawn) is higher in “activity change, negative = inhibition” value: 85.3% for the first, 116% for the second.

Compared with `CCC1CCCCN1CCCNC(=O)c1cn(CC)c2ccc(S(=O)(=O)N(C)C3CCCCC3)cc2c1=O` (stereo not drawn), `CCN1CCN(c2ccc(S(=O)(=O)N3CCCCC3)cc2NC(=O)/C=C/c2cccc(OC)c2OC)CC1` is lower in “activity change, negative = inhibition” value: -22.7% for the first, -98% for the second.

Going from `O=C(Cn1nnc(-c2ccccc2Cl)n1)N1CCCCC1` to `Cc1cc(N2CCOCC2)n2ncc(-c3ccccc3Cl)c2n1`, the “activity change, negative = inhibition” value rises from -1.19% to 102%.

Going from `COc1ccc(CCC(=O)N2CCc3ccccc32)cc1` to `CCOc1ccc(C(=O)N2CCc3ccccc32)cc1`, the “activity change, negative = inhibition” value falls from 67.5% to 38.1%.

Going from `Cc1ccc(C(=O)Nc2ccccc2Cl)cc1` to `O=C(Nc1ccccc1Cl)Nc1cccc2cccnc12`, the “activity change, negative = inhibition” value rises from 54.6% to 68%.

Going from `Cc1ccc(C(=O)NC2=NCCS2)cc1Cl` to `O=C(NC1=NCCS1)c1ccc(Cl)c(Cl)c1`, the “activity change, negative = inhibition” value falls from 71.2% to 44.6%.

Going from `COc1ccc2c(c1OC)C(=O)N(c1ccc(C)cc1)C2` to `CCOc1ccc(N/C=C/C(=O)c2ccc(OC)c(OC)c2)cc1`, the “activity change, negative = inhibition” value rises from 52.1% to 105%.

First: ClC1(Cl)CC1CSc1nnc(-c2ccncc2)o1 (stereo not drawn)
Second: c1cnc(SCCOc2ccc3c(c2)CCC3)nc1
The “activity change, negative = inhibition” value of the first is higher: 83% for the first, 24.9% for the second.

Compared with `CCC(=O)NCCc1nc2cc(NC(=O)c3cccc([N+](=O)[O-])c3)ccc2n1C`, `CCC(=O)Nc1cc(C(=O)OCC(=O)c2ccccc2Cl)ccc1C` is higher in “activity change, negative = inhibition” value: 51.1% for the first, 76.3% for the second.

Compared with `CC1(C)Cc2c(sc(NC(=O)Nc3ccccc3)c2C(N)=O)CO1`, `COc1cccc(NC(=O)c2cnn(-c3ccccc3)c2C)c1` is lower in “activity change, negative = inhibition” value: 69.1% for the first, -9.88% for the second.

Going from `N#Cc1cnn2cc(CCN3CCOCC3)c(-c3ccc(F)cc3)nc12` to `Cc1ccc(NC(=O)c2cc(N3C(=O)C=CC3=O)ccc2N2CCOCC2)cc1Cl`, the “activity change, negative = inhibition” value falls from 10.1% to -88.5%.

Compared with `CC(C)N1C(=O)S/C(=C\c2ccc(-c3ccc(Cl)c(C(=O)O)c3)o2)C1=O`, `O=C(Nc1ccc(-c2cn3c(n2)SCC3)cc1)c1ccco1` is higher in “activity change, negative = inhibition” value: 7.32% for the first, 56% for the second.

Going from `OCC1CCCC(n2cnc3c(=S)nc[nH]c32)O1` (stereo not drawn) to `CCCOC(=O)c1ccc(NC(=O)C2CCCO2)cc1` (stereo not drawn), the “activity change, negative = inhibition” value rises from 13.4% to 109%.

Compared with `O=C(c1cc2ccccc2oc1=O)N1CCN(c2ncccn2)CC1`, `COc1cc2ccccc2cc1C(=O)Nc1ccc(N2CCN(C)CC2)cc1` is higher in “activity change, negative = inhibition” value: 67.3% for the first, 138% for the second.

First: O=C(NCCNc1ccccc1[N+](=O)[O-])c1cc(F)c(F)cc1Cl
Second: O=[N+]([O-])c1cc(C(F)(F)F)ccc1NCCc1ccccn1
The “activity change, negative = inhibition” value of the first is lower: -57.4% for the first, 80.2% for the second.

Going from `Cc1cc2oc3ccc(NCCC4CCCN4C)cc3c(=O)c2cc1C` (stereo not drawn) to `COCc1cc(C)nc2sc(C(=O)Nc3cccc(OC)c3)c(N)c12`, the “activity change, negative = inhibition” value rises from -104% to -17%.

First: CC1Cc2ccccc2N1C(=O)c1ccc(Br)o1 (stereo not drawn)
Second: COc1ccc(NC(=O)C2COc3ccccc3O2)cc1 (stereo not drawn)
The “activity change, negative = inhibition” value of the first is higher: 81.6% for the first, -82.9% for the second.

Compared with `CCNC(=O)CC1C(=O)N(c2ccc(F)cc2)C(=O)N1CCc1ccc(OC)cc1` (stereo not drawn), `COc1ccc(/C=C/C(=O)NC(=S)N2CCN(c3ccccc3OC)CC2)cc1` is higher in “activity change, negative = inhibition” value: 15.2% for the first, 69.5% for the second.

Going from `Cc1ccccc1C(=O)O/N=C(\N)c1ccc([N+](=O)[O-])cc1` to `N/C(=N\OC(=O)c1ccc([N+](=O)[O-])cc1)c1ccc(Br)cc1`, the “activity change, negative = inhibition” value rises from 13% to 95.2%.

Going from `COc1ccccc1N1CCN(/N=C/c2ccc([N+](=O)[O-])cc2)CC1` to `CS(=O)(=O)N1CCN(c2nc3ccc(Cl)cc3s2)CC1`, the “activity change, negative = inhibition” value rises from -13.3% to 78.7%.

First: O=C(N/N=C/C=C/c1ccccc1)c1ccccn1
Second: O=C(Nc1ccccn1)c1ccc(Br)s1
The “activity change, negative = inhibition” value of the first is higher: 94.3% for the first, 56.3% for the second.

First: CCN(CC(=O)Nc1ccc2c(c1)OCCO2)C(=O)c1ccc([N+](=O)[O-])s1
Second: CCOc1cccc(C(=O)NC2=NCCS2)c1
The “activity change, negative = inhibition” value of the first is lower: -34.7% for the first, 28% for the second.

First: CCN(CC)C(=O)CCCOc1ccc(Cl)cc1Cl
Second: Cc1ccc(OCC(=O)Nc2cccc(C)n2)c(C)c1
The “activity change, negative = inhibition” value of the first is lower: 20.3% for the first, 69.9% for the second.
